Reference: PubChem BioAssay (NCATS)
Records with an inconclusive call do not appear. Calls of active or inactive are those of the source. The call rests on the fitted dose curve; in most records, active means well fitted curve in the direction sought with a large enough effect; inconclusive means small, poorly fitted or top-dose-only effect, or another doubt; inactive means no such curve, though single readings can be large; an effect the other way counts as inactive or inconclusive.

Assays:
[1] = tested on: Zika virus NS2B-NS3 protease; assay: Primary screen GU AMC qHTS for Zika virus inhibitors (AID 1347154);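 further: 0% = no-inhibitor control and -100% = no-enzyme control; nearly all actives have a fitted effect of over 70% in size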
Procedure, shortened: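 Fluorogenic AMC-substrate cleavage by noncovalent NS2B-NS3 protease complex (25 nM, pH 8.0 Tris buffer with Tween 20) followed for 15 minutes at room temperature (~20% conversion). Percent inhibition from ex340/em450 signal change, fitted by 4-parameter Hill equation.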

[2] = qHTS to identify inhibitors of the type 1 interferon - major histocompatibility complex class I in skeletal muscle: primary screen against the NCATS Pharmaceutical Collection (AID 1347407);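 further: luminescence of HiBiT knocked into endogenous HLA-B as interferon-induced MHC class I level; on the % scale 0 is the no-effect control and ±100 the full control effect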
Procedure, shortened: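 Compounds […] were added to CRISPR-engineered HLA-B-HiBiT C25cl48 human myoblasts with 4.0 ng/ml IFN-beta. After 24 hrs at 37 C, cells were lysed and HiBiT luminescence measured.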

[3] = biological target: Protein phosphatase 1D (Homo sapiens) (UniProt O15297); assay: RapidFire Mass Spectrometry qHTS Assay for Modulators of WT P53-Induced Phosphatase 1 (WIP1) (AID 1347424);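 further: amount of dephosphorylated VEPPL-S-QETFS peptide product formed by WIP1; series mostly up to about 63 µM; plate controls were DMSO wells for no effect and GSK830371 inhibitor control at 10 µM for full effect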
Procedure, shortened: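 10 nM WIP1 + cpd, 1 h RT; + 2 uM VEPPL-pS-QETFS, 5 min RT; stop 0.5% formic acid; labelled product standard 1 uM; RapidFire MS. Buffer 50 mM Tris pH 7.5, 30 mM MgCl2, 1 mM TCEP.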

[4] = biological target: Protein phosphatase 1D (Homo sapiens) (UniProt O15297); assay: Rhodamine-PBP qHTS Assay for Modulators of WT P53-Induced Phosphatase 1 (WIP1) (AID 1347425); further: % of control where 0% means no effect
Procedure, shortened: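 5 nM WIP1 + 10 uM Rh-PBP, 50 mM Tris pH 7.5, 30 mM MgCl2, 1 mM TCEP, 0.1 mM EGTA, BSA; cpds pinned, 1 hr RT; + 10 uM phosphopeptide; fluorescence 1-min reads x 11 min; delta = f1 - f0.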

[5] = qHTS for inhibitors of adenylyl cyclases using a fission yeast platform: a pilot screen against the NCATS LOPAC library (AID 1347410);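 further: plate controls were DMSO vehicle for no effect and DPI positive control for full effect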
Procedure, shortened: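 GFP from fbp1-GFP reporter, read by Acumen laser cytometry, indicates AC inhibition in fission yeast expressing AC9, GNAS and PDE4D2. Cells grown 18 h in the dark at 30C with compounds, final up to 57 uM.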

Sequence of Protein phosphatase 1D (Homo sapiens) (O15297 whole entry, looked up): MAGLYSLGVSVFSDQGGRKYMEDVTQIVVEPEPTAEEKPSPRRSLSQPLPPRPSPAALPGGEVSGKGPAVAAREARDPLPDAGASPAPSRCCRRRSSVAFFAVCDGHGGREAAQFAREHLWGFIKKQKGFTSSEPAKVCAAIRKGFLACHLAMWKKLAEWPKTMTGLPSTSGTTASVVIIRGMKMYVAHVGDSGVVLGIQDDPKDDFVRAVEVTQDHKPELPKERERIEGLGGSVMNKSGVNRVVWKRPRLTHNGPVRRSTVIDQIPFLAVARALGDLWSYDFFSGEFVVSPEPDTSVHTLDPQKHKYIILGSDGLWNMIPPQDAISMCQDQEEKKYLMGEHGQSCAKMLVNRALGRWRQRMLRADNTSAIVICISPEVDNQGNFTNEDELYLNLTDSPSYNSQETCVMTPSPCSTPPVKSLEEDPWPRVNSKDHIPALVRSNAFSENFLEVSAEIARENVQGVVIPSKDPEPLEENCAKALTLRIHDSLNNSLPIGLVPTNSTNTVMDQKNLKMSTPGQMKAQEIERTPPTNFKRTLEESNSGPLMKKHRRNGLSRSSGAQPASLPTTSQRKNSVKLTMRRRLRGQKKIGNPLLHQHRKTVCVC

CC(C)(C)C(=O)NCCCC(=O)O
inactive: Potency [1] | Potency [2] | outcome [3] | outcome [4]

O=c1[nH]c(=O)c2[nH]c(=O)[nH]c2[nH]1
inactive: activity change, negative = inhibition [1] -2.36% [at 6.83 µM] | activity change, negative = inhibition [2] -11.3% [at 9.18 µM] | activity change, negative = inhibition [3] -6.34% [at 12.6 µM] | activity change, negative = inhibition [4] 10.4% [at 11.5 µM]

CC(O)CN(CCN(CC(C)O)CC(C)O)CC(C)O (stereo not drawn)
inactive: Potency [1] | Potency [2] | outcome [3] | outcome [4]

O=C(O)c1ccccc1-c1ccc(C(F)(F)F)cc1
inactive: Potency [1] | Potency [2] | outcome [3] | outcome [4]

NC(=O)N/N=C/c1ccc([N+](=O)[O-])o1
inactive: Potency [1] | Potency [2] | outcome [3] | outcome [4]

Cc1ccc(C(C)C)cc2c(C)ccc1-2
inactive: Potency [1] | Potency [2] | outcome [3] | outcome [4]

N[C@H]1C(O)O[C@H](CO)[C@@H](O)[C@@H]1O (stereo partly drawn)
inactive: Potency [1] | Potency [2] | outcome [3] | outcome [4]

CCOC(=O)c1ccc(O)cc1
inactive: Potency [1] | Potency [2] | outcome [3] | outcome [4]

CCCCCCCCCCCCCCCCCCOCC(O)CO (stereo not drawn)
inactive: Potency [1] | Potency [2] | outcome [3] | outcome [4]

Nc1ccc(S(=O)(=O)Nc2ccccc2)cc1
inactive: Potency [1] | Potency [2] | outcome [3] | outcome [4]

Cn1cc[nH]c1=S
inactive: Potency [1] | Potency [2] | outcome [3] | outcome [4]

CC1(C)[C@@H]2CC[C@@]1(C)C(=O)C2
inactive: Potency [1] | Potency [2] | outcome [3] | outcome [4]

CCCCOC(=O)c1ccc(O)cc1
inactive: Potency [1] | Potency [2] | outcome [3] | outcome [4]

O=C1OC(OC(=O)c2cccnc2Nc2cccc(C(F)(F)F)c2)c2ccccc21 (stereo not drawn)
inactive: Potency [1] | Potency [2] | outcome [3] | outcome [4]

O=C(O)c1ccccn1
inactive: Potency [1] | Potency [2] | outcome [3] | outcome [4]

CCCOC(=O)c1ccccc1
inactive: Potency [1] | outcome [3] | outcome [4]

Oc1cccc(O)c1
inactive: Potency [1] | Potency [2] | outcome [3] | outcome [4]

C=CCn1c(=O)n([C@@H]2O[C@H](CO)[C@@H](O)[C@H]2O)c2nc(N)[nH]c(=O)c21
inactive: Potency [1] | outcome [3] | outcome [4]

CCCCC/C(C=O)=C\c1ccccc1
inactive: Potency [1] | Potency [2] | outcome [3] | outcome [4]

Cc1c(O)cccc1C(=O)N[C@@H](CSc1ccccc1)[C@H](O)CN1C[C@H]2CCCC[C@H]2C[C@H]1C(=O)NC(C)(C)C
inactive: Potency [1] | outcome [5] | outcome [3] | outcome [4]

CC1(C)CO[C@@H](CC(=O)O)CN1
inactive: Potency [1] | outcome [3] | outcome [4]

Nc1ccc(S(=O)(=O)Nc2ccc(Cl)nn2)cc1
inactive: Potency [1] | Potency [2] | outcome [3] | outcome [4]

Cc1cc2c(cc1S(N)(=O)=O)S(=O)(=O)CCC2
inactive: Potency [1] | Potency [2] | outcome [3] | outcome [4]

C[C@@H]1CCN(C(=O)[C@H](CCCN=C(N)N)NS(=O)(=O)c2cccc3c2NC[C@H](C)C3)[C@@H](C(=O)O)C1
inactive: Potency [1] | Potency [2] | outcome [3] | outcome [4]

C/C(=C(\CCOP(=O)(O)O)SC(=O)c1ccccc1)N(C=O)Cc1cnc(C)nc1N
inactive: activity change, negative = inhibition [1] 0.0847% [at 4.99 µM] | activity change, negative = inhibition [2] -12.9% [at 3.83 µM] | activity change, negative = inhibition [3] 3.91% [at 6.17 µM] | activity change, negative = inhibition [4] -15.2% [at 4.81 µM]

CC1(C)Oc2ccc(C#N)cc2[C@@H](N2CCCC2=O)[C@@H]1O
inactive: Potency [1] | Potency [2] | outcome [3] | outcome [4]

CC[C@@]1(c2ccccc2)NC(=O)N(C)C1=O
inactive: Potency [1] | outcome [3] | outcome [4]

O=c1cc[nH]c(=O)[nH]1
inactive: Potency [1] | Potency [2] | outcome [3] | outcome [4]

O=C1c2c(O)cccc2Cc2cccc(O)c21
inactive: Potency [1] | Potency [2] | outcome [3] | outcome [4]

CC(=O)O[C@@]12CO[C@@H]1C[C@H](O)[C@@]1(C)C(=O)[C@H](O)C3=C(C)[C@@H](OC(=O)[C@H](O)[C@@H](NC(=O)OC(C)(C)C)c4ccccc4)C[C@@](O)([C@@H](OC(=O)c4ccccc4)[C@H]21)C3(C)C
inactive: Potency [1] | outcome [3] | outcome [4]

COc1cc(C(=O)N2CCOCC2)cc(OC)c1OC
inactive: Potency [1] | Potency [2] | outcome [3] | outcome [4]

O=c1cc[nH]c(=S)[nH]1
inactive: Potency [1] | outcome [3] | outcome [4]

Cc1cc(CC(=O)O)n(C)c1C(=O)c1ccc(Cl)cc1
inactive: Potency [1] | outcome [3] | outcome [4]

CCCCCCCCCCCCOS(=O)(=O)O
inactive: Potency [1] | Potency [2] | outcome [3] | outcome [4]

O=Cc1ccccc1C=O
inactive: Potency [1] | outcome [3] | outcome [4]

CCN(CC)CCSC(=O)C(c1ccccc1)c1ccccc1
inactive: Potency [1] | outcome [3] | outcome [4]

COc1ccc(S(=O)(=O)Nc2nnc(CC(C)C)s2)cc1
inactive: Potency [1] | Potency [2] | outcome [3] | outcome [4]

N[C@@H](CSCCCO)C(=O)O
inactive: Potency [1] | outcome [3] | outcome [4]

NC(=O)NC(=O)Cc1ccccc1
inactive: Potency [1] | Potency [2] | outcome [3] | outcome [4]

CC(COc1ccccc1)NC(C)C(O)c1ccc(O)cc1 (stereo not drawn)
inactive: Potency [1] | Potency [2] | outcome [3] | outcome [4]

Cc1ncc([N+](=O)[O-])n1CC(O)CCl (stereo not drawn)
inactive: Potency [1] | outcome [3] | outcome [4]
